Compound activity deposited in PubChem BioAssay by National Center for Advancing Translational Sciences (NCATS).
Rango release inh: prevents RanGTP from dissociating the Rango-importin beta complex; O95149+P62826; Biochemical FRET Rango-importin beta, RanGTP-induced dissociation; Potency, µM (series often up to 46.1 µM), without a hit: at the highest dose activity change, negative = inhibition; actives 0.071% (n = 340,000); AID 540253; calls by dose curve; further: % of control where 0% means no effect; nearly all actives have a fitted effect of over 45% in size
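Rango/importin beta premix (0.1/0.25 uM final), PBS + 1 mM DTT + 0.02% Tween-20 + 0.1% BSA; cpd 5 min RT; FRET pre-read; + RanGTP-RCC1 (0.6 uM Ran, 2 mM GTP, 0.2 uM RCC1); 45 min RT; FRET post-read, ex 430, em 486/530 nm.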
ASM inhibitor: blocks human secretory acid sphingomyelinase; actives 0.006% (n = 340,000); Potency, µM (doses to about 57.5 µM), for inactives: at the top dose activity change, negative = inhibition, usual class: inhibitors; placental ASM, HMU-PC fluorogenic substrate, 60 min; P17405
Target sequence (P17405 47-631 limits assumed): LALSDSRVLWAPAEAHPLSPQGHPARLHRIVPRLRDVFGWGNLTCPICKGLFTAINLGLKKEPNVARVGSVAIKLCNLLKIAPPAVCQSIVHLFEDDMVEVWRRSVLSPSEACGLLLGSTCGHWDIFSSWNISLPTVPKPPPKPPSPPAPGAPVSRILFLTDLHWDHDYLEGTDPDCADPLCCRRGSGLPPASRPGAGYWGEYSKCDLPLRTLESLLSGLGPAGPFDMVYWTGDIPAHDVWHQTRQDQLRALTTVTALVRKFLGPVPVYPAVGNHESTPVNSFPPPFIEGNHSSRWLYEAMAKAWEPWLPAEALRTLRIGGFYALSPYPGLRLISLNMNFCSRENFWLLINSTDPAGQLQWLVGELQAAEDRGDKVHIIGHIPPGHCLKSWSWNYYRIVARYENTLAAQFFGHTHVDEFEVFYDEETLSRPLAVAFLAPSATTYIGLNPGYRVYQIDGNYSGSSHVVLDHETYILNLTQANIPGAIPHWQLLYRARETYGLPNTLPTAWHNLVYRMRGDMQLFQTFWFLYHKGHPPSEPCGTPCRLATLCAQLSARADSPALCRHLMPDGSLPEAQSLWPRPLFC
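Human placenta-derived ASM enzyme was preincubated with compound for 10 minutes at room temperature, then given fluorogenic substrate HMU-PC0 (9 uM final) for 60 minutes at 37 °C; a pH 10 stop preceded fluorescence reading at Ex 386/Em 447 nm.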
Abeta yeast res: restores growth of yeast expressing A-beta42 peptide. Potency, µM (top dose mostly 46.1 µM), hits mostly activators. yeast expressing A-beta42, growth rescue, OD600, 48 h; response scale: 0% DMSO, 100% iron-clioquinol control. actives 0.063% (n = 410,000); further: nearly all actives have a fitted effect of over 55% in size
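Yeast growth medium received pinned compounds, then yeast cells expressing toxic A-beta were added; plates incubated at 30 C for 48 hr. Growth read as absorbance at 600 nm, normalized to DMSO and equimolar FeCl3 plus clioquinol controls.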
aSyn rescue: inhibitors of alpha-synuclein toxicity in yeast | Yeast expressing alpha-synuclein, growth rescue, BacTiter-Glo, 24 h | Potency, µM (titrated, usually from 46.1 µM), inactives show at the top dose growth rescue (activation), hits mostly activators | actives 0.14% (n = 370,000) | AID 652106; further: % of control where 0% means no effect; nearly all actives have a fitted effect of over 65% in size
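Screening used galactose-induced yeast with toxic alpha-synuclein levels, exposed to compound for 24 hr at 30 deg C. Cell growth, read with BacTiter-Glo luminescence, gave the measured signal.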
Rango complex inh: prevents formation of the Rango-importin beta complex; Q14974; Rango CFP/YFP FRET sensor + importin beta, 45 min; Potency, µM (doses to about 92.2 µM), for the others: top-dose inhibition of complex formation; actives 0.031% (n = 340,000); AID 540263; calls by dose curve;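 further: 0% = DMSO wells and 100% = buffer wells lacking importin beta; nearly all actives have a fitted effect of over 15% in size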
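FRET biosensor (snurportin 1 IBB flanked by EYFP and cerulean), 50 nM, with compound 5 min, then 0.125 microM importin beta in PBS, 1 mM DTT, 0.02% Tween-20, 0.1% BSA. CFP/YFP ratio read after 45 min at room temperature; pre-read flags interference.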
TDP43 rescue: rescues yeast growth from TDP-43 toxicity; AID 652104; TDP-43 expressing yeast growth rescue, BacTiter-Glo, 24 h; actives 1.8% (n = 410,000); Potency, µM (top dose mostly 46.1 µM), for inactives: at the top dose growth rescue (activation), actives largely listed as activators; further: % of control where 0% means no effect; nearly all actives have a fitted effect of over 50% in size
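In this qHTS, compounds that restore growth of yeast expressing TDP-43 appear as activators. Cells (OD600=0.02, galactose medium, raffinose-pregrown) are incubated with compound 24 hr at 30 deg C and growth is quantified by BacTiter-Glo.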
* = called active by the depositor; i = inactive; ? = inconclusive; / = no result shown; [ ] = dose if it differs, or a comment. Hits are enriched below; roughly 2% of the tested compounds scored in any of these assays. Unless noted, the call rests on the fitted dose curve; in most records, active means well fitted curve in the direction sought with a large enough effect; inconclusive means small, poorly fitted or top-dose-only effect, or another doubt; inactive means no such curve, though single readings can be large; an effect the other way counts as inactive or inconclusive. Potency means the concentration at half of the fitted maximal effect.

SMILES	Rango release inh	ASM inhibitor	Abeta yeast res	aSyn rescue	Rango complex inh	TDP43 rescue
CC1(C(=O)Nc2cccc(C#N)c2)CCN1C(=O)C/C=C/c1ccccc1 (stereo not given)	/	/	i	-1%	/	0%
Cc1cc(Nc2ccc(C(C)C)cc2)n2ncnc2n1	5%	-4%	i	20%	-1%	11µM*
Cc1c(C(=O)N(C)C)sc2c1c(=O)n(-c1ccccc1C(F)(F)F)c(=O)n2Cc1cccc(F)c1	/	/	i	/	/	0%
COc1cc(OC)c(NC(=O)CCc2c(C)nc3c4c(C)cc(C)nc4nn3c2C)cc1Cl	/	/	i	/	/	7%
CCCCCC1CC1C(=O)N/N=C/c1ccc(N(C)C)cc1 (stereo not given)	8.2µM*	23%	i	1%	?	?
Cc1cccc(NC(=O)COc2ccccc2C(=O)Nc2ccccc2)c1	/	/	/	1%	/	/
O=C(NC1CCSc2ccccc21)c1cccc([N+](=O)[O-])c1 (stereo not given)	0%	-8%	i	0%	-2%	13µM*
Cc1cccc(-c2nnc(-c3ccc(N)cc3)o2)c1	-1%	121%	i	8%	-2%	8.9µM*
CCOC(=O)CC1(C)NC(=O)c2c(C)sc(C(=O)OCC)c2N1 (stereo not given)	2%	44%	i	11%	-2%	6%
Cc1cccc(N2CCN(C(=O)c3c(C)oc4ncnc(N5CCOCC5)c34)CC2)c1C	/	/	i	/	/	20µM*
CC(=O)Nc1ccc(-c2csc(Nc3cc(C)ccn3)n2)cc1	1%	-16%	i	-23%	6%	16µM*
O=C(NCc1ccc(F)c(F)c1)c1ccc(-c2ccc(F)c(F)c2)c2ccoc12	/	/	i	-2%	/	4%
CCOC(=O)Nc1ccc2c(c1)C(=NNC(=S)NC)c1ccccc1-2	/	/	i	-12%	/	25µM*
COc1ccc(-n2c(SCC(=O)NCc3ccc(F)cc3)nc3c([nH]c4ccccc43)c2=O)cc1	/	/	i	-3%	/	25%
Cc1nc2scc(C)n2c(=O)c1S(=O)(=O)Nc1ccc(N2CCN(S(C)(=O)=O)CC2)cc1	4%	-2%	?	?	1%	16µM*
CC(C)(C)NC(=O)C(c1ccc(C(F)(F)F)cc1)n1c(=O)c(-c2cc3ccccc3[nH]2)nc2ccccc21 (stereo not given)	/	/	?	7.1µM*	/	?
CCOC(=O)Cn1c(=O)n(C2CCCCC2)c2nc(-c3c(F)cccc3Cl)nc(C(N)=O)c21	/	/	i	3%	/	-2%
Cc1ccc(C)c2sc(N3CCN(C(=O)c4ccco4)CC3)nc12	/	/	i	/	/	11µM*
COc1ccc(CN(C)C(=O)CCl)cc1	-5%	0%	i	-1%	3%	18%
O=C(/C=C/c1ccnc2ccccc12)c1cccs1	1%	-4%	i	2%	6%	3.5µM*
COc1ccc(C)cc1NC(=O)c1c2c(nc3ccccc13)C(=O)N(C1CCCCC1)C2	/	/	i	/	/	16%
Cc1[nH]nc(-c2ccc(O)cc2O)c1-c1ccc(Cl)cc1	4%	-16%	i	1%	1%	20µM*
O=C(NCc1cccc2ccccc12)c1cccs1	27%	-2%	i	3%	3%	13µM*
COc1cc(-c2nnc(-c3ccccc3)o2)cc(OC)c1OC	-1%	0%	i	-11%	1%	18%
CCNC(=O)Cc1ccc(NC(=O)N2CCCCc3ccccc32)cc1	/	/	i	/	/	20%
SMILES	Rango release inh	ASM inhibitor	Abeta yeast res	aSyn rescue	Rango complex inh	TDP43 rescue
CCN(CC)c1ncnc2scc(C3COc4ccccc4O3)c12 (stereo not given)	5%	-14%	i	2%	1%	18µM*
S=c1[nH]nc(Nc2ccc(Cl)cc2)s1	20%	-3%	i	-12%	-4%	9%
COC(=O)c1cc2c([nH]c1=O)CC(c1ccccc1)CC2=O (stereo not given)	/	/	/	3%	/	/
CCc1ccc(OCC(=O)NCCc2ccc3c(c2)OCCO3)cc1	-11%	-4%	i	8%	1%	32µM*
Cn1nc(-c2ccccc2F)c2cc(C(=O)N3CCN(c4ccc(F)cc4)CC3)sc21	/	/	i	/	/	?
Cc1cc(C)c(NC(=O)CSc2ccnc(=O)[nH]2)c(C)c1	/	/	i	/	/	17%
NC(=S)NN=C1CCCCCCCCCC1	15%	3%	i	14%	-1%	14µM*
COc1ccc(-n2nc([N+](=O)[O-])c(=NCCCN3CCCC3=O)n2O)cc1	-5%	-2%	i	-3%	2%	-4%
CCOC(=O)c1ccc(NC(=O)CN(C)S(=O)(=O)c2ccc(Br)s2)cc1	15%	-13%	i	3%	-3%	12%
COc1ccc(NC(=O)C2CC(c3ccccc3Cl)=NO2)cc1 (stereo not given)	6%	3%	i	12%	-1%	11µM*
Cc1cccc(-c2nc(CN3CCCC(C(=O)NCc4ccc(Cl)cc4)C3)c(C)o2)c1 (stereo not given)	/	/	i	/	/	-6%
O=C(NCc1ccc(F)cc1)c1cc(-c2ccc(Cl)cc2)n[nH]1	/	/	i	/	/	?
COc1cc(N(C)C)c(OC)cc1/C=C1\C=Cc2ccccc21	/	/	/	-8%	/	/
COC(=O)c1ccc2nc(-c3ccc(Cl)cc3)c(Cc3cccc(Cl)c3)n2c1	/	/	i	-1%	/	20%
CC(Oc1ccccc1)C(=O)Nc1nc(-c2ccccn2)cs1 (stereo not given)	-22%	-8%	?	22µM*	7%	?
COc1cccc(-c2cc(NC=O)c3ncc(-c4ccc(OC)c(OC)c4)n3c2)c1	/	/	i	-8%	/	?
COc1ccc(OCC(=O)Nc2cc(-c3nc4ccccc4o3)ccc2Cl)cc1	/	/	i	/	/	19%
Cc1nn2c(=O)cc(COC(=O)c3c(F)cccc3Cl)nc2s1	-15%	-1%	i	13%	3%	35µM*
NC(=S)c1ccc(OCCCc2ccccc2)cc1	/	/	i	8%	/	10µM*
CS(=O)(=O)N1CCN(/[N+]([O-])=N/Oc2ccc([N+](=O)[O-])cc2[N+](=O)[O-])CC1 (tested in a mixture with another compound)	/	/	/	-34%	/	/
